Many of the other results were omitted from the sample, so hits are more common in it than they were.
STK33 kin inh: blocks human STK33 kinase activity. Q9BYT3. ADP-Glo luminescence, MBP substrate. inhibition, % at 12.5 µM. actives 0.44% (n = 27,000). AID 2322; in the data active means inhibition above about 20%; inconclusive means no clear call, values can overlap the other calls
Target sequence (Q9BYT3 whole entry, looked up): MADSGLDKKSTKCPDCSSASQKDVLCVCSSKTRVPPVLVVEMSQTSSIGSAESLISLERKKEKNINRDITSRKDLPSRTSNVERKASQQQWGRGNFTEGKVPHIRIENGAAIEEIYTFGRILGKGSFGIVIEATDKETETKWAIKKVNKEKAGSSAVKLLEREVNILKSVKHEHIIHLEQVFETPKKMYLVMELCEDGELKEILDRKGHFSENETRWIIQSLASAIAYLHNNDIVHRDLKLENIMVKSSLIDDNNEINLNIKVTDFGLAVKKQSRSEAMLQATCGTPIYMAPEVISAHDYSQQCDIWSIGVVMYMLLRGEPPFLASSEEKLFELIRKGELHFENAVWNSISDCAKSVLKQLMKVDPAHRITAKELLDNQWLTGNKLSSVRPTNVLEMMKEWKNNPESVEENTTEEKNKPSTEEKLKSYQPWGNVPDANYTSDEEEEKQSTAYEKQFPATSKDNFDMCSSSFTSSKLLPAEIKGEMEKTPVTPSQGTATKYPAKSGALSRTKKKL
PD-1 reversal: activators reversing PD-1 mediated T-cell inhibition. primary human CD4 T cells, PD-L1 beads, CellTiter-Glo 96 h. activation, % (no concentration beside the values). 29,000 tested, under 10 active; call rule not given here;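 further: 0% = median vehicle wells and 100% = positive control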
NOMO-1 viab: STK33 inhibitor candidate reducing NOMO-1 cell viability; AID 2330; NOMO-1 AML viability, CellTiter-Glo luminescence, 72 h; inhibition, % (no concentration beside the values); actives 7.5% (n = 37,000); in the data active means inhibition above about 80%; inconclusive means no clear call, values can overlap the other calls
* marks the source's active call; other numbers are inactive results; ? = inconclusive; nt = no result shown; ! = not active in a repeat.

SMILES	STK33 kin inh	PD-1 reversal	NOMO-1 viab
COc1ccc(S(=O)(=O)Nc2ccc3c(c2)CC(=O)N([C@@H](C)CO)C[C@H](C)[C@@H](CN(C)CC2CCCCC2)O3)cc1	1.3	nt	108.8*
CCN(CC)S(=O)(=O)c1cccc(C(=O)O)c1	nt	0.1	12.0
C[C@@H]1CN([C@@H](C)CO)C(=O)c2cc(NC(=O)Nc3ccccc3)ccc2O[C@@H]1CN(C)C(=O)Nc1ccc(C(F)(F)F)cc1	2.2	-3.1	102.0*
O=C(Oc1ccc(C2SCCS2)cc1)c1cccc(C(F)(F)F)c1	-6.5	-1.1	3.3
CCOC(=O)c1c(COC(C)=O)n(C)c2cc(Br)c(OC)cc12	nt	-1.1	45.9
CC1CCC(C(C)C)C(NC(=O)c2cccc3ccccc23)C1 (stereo unspecified)	nt	0.6	81.8*
C[C@@H]1CN([C@@H](C)CO)C(=O)c2cccc(NC(=O)c3ccncc3)c2O[C@@H]1CN(C)Cc1ccc(C(=O)Nc2ccccc2N)cc1	nt	-0.5	127.7*
COc1cccc(C(=O)COc2cccc(NC(=O)c3ccc([N+](=O)[O-])cc3)c2)c1	9.8	-0.8	58.9
COc1cc2c(cc1OC)C(c1ccccc1NC(=O)c1cccc(Cl)c1)=NCC2	0.3	-1.7	-9.1
C[C@H](CO)N1C[C@H](C)[C@H](CN(C)C(=O)NC2CCCCC2)Oc2c(NC(=O)Nc3cccc4ccccc34)cccc2C1=O	nt	-5.5	97.0*
COC(=O)c1ccccc1NC(=O)COc1cc(C)ccc1C(C)C	0.3	nt	18.1
C=CCN1C(=O)/C(=C/c2cn(C(C)CC)c3ccccc23)C(=O)NC1=S (stereo unspecified)	nt	-2.9	132.1*
C[C@@H]1CN([C@@H](C)CO)C(=O)c2cc(NC(=O)Nc3cccc4ccccc34)ccc2O[C@@H]1CN(C)Cc1ccc(Oc2ccccc2)cc1	nt	nt	114.4*
C[C@@H]1CN([C@H](C)CO)C(=O)c2cc(NC(=O)Nc3ccccc3)ccc2O[C@H]1CN(C)Cc1ccc(-c2ccccc2)cc1	1.0	-12.0	116.2*
C[C@H]1O[C@@H](O[C@H]2C[C@H]3C(=O)C[C@]4(C)C(=CCC5[C@@]6(C)CC[C@H](O[C@@H]7OC[C@@H](O)[C@H](O)[C@H]7O)[C@@](C)(C=O)C6CC[C@]54C)[C@@H]3CC2(C)C)[C@H](O)[C@@H](O)[C@@H]1O[C@@H]1O[C@H](C(=O)O)[C@@H](O)[C@H](O)[C@H]1O (stereo partly specified)	-1.8	0.7	-3.7
O=C(Nc1ccc(I)cc1C(=O)NCC1CCCO1)c1ccco1 (stereo unspecified)	-5.7	-0.3	-8.9
CNC[C@H]1Oc2c(NC(=O)c3nc4ccccc4s3)cccc2C(=O)N([C@@H](C)CO)C[C@@H]1C	nt	0.9	16.1
C[C@H]1CN([C@@H](C)CO)C(=O)Cc2cc(NC(=O)Nc3cccc4ccccc34)ccc2O[C@@H]1CN(C)Cc1ccc(Oc2ccccc2)cc1	8.7	0.6	116.2*
C[C@H](CO)N1C[C@H](C)[C@H](CN(C)C(=O)Nc2ccc(C(F)(F)F)cc2)Oc2c(NS(=O)(=O)c3ccc(F)cc3)cccc2C1=O	nt	-3.8	84.2*
Cc1n[nH]c(C)c1N1C(=O)c2cccc3c(N)ccc(c23)C1=O	nt	-0.4	-13.1
C/C=C/C=C/C(=O)c1cc(C)c(O)c(C)c1O	-6.7	-8.3	61.1
CCOC(=O)c1c(-c2ccccc2)csc1NC(=O)Cn1c(=O)oc2ccccc21	-4.6	-0.1	6.4
N#CC1=C(N)C(C#N)=c2s/c(=C/c3cccc(F)c3)c(=O)n2C1c1cccc(F)c1 (stereo unspecified)	11.5	0.9	115.7*
CN(C)CCCC[C@@H]1NC(=O)[C@@H]2C[C@H](C(=O)O)[C@H](c3cccc(OCCO)c3)N2C1=O	0.1	nt	nt
O=c1c2ccccc2oc2ccc(O)cc12	17.1	nt	-4.1
SMILES	STK33 kin inh	PD-1 reversal	NOMO-1 viab
Cc1ccc(-c2nnc3c4ccccc4c(C)nn23)cc1S(N)(=O)=O	5.5	-1.6	20.2
Cc1ccc(S(=O)(=O)Nc2ccc3c(c2)CC(=O)N([C@H](C)CO)C[C@@H](C)[C@@H](CN(C)Cc2ccc(C(=O)O)cc2)O3)cc1	0.9	0.7	-15.8
O=C(/C=C/c1ccccc1)CC(O)(c1ccccc1)C(F)(F)F (stereo unspecified)	4.4	-36.0	121.9*
Cc1ccc(S(=O)(=O)N(C)C[C@H]2OCCCC[C@@H](C)Oc3ccc(NS(=O)(=O)c4ccc(Cl)cc4)cc3C(=O)N([C@H](C)CO)C[C@@H]2C)cc1	3.1	nt	?
C[C@@H]1CN([C@H](C)CO)C(=O)Cc2cc(NS(=O)(=O)c3ccccc3)ccc2O[C@@H]1CN(C)Cc1ccc(C(F)(F)F)cc1	-4.7	-4.9	?
O=C(CSc1nc(-c2ccc(Cl)cc2)cc(C(F)(F)F)n1)c1ccccc1	4.6	-0.4	31.7
C[C@H](CO)N1C[C@H](C)[C@H](CN(C)Cc2ccc(Cl)c(Cl)c2)Oc2ccc(NC(=O)Nc3ccc(C(F)(F)F)cc3)cc2CC1=O	0.0	1.0	123.7*
C[C@@H]1CCCCO[C@H](CN(C)Cc2ccc(C(=O)Nc3ccccc3N)cc2)[C@@H](C)CN([C@H](C)CO)C(=O)c2cc(NS(=O)(=O)c3ccc(Cl)cc3)ccc2O1	nt	0.0	126.6*
COC(=O)c1ccc(NC(=O)CSc2nnc(-c3cccc(N)c3)n2C)cc1	1.5	1.4	-2.8
CC(C)OC(=O)Nc1cc(Cl)cc(Cl)c1	-3.2	-18.1	58.6
COc1ccc(S(=O)(=O)Nc2ccc3c(c2)C(=O)N([C@@H](C)CO)C[C@@H](C)[C@H](CN(C)Cc2ccc(C(F)(F)F)cc2)O3)cc1	2.9	1.0	113.5*
CCn1c(SCC(=O)N2CCN(c3ccccc3)CC2)nnc1-c1ccccc1O	0.1	1.5	15.8
O=C(CSc1nnc(-c2ccco2)n1-c1ccccc1)Nc1ccnc2ccccc12	8.4	-5.3	65.3
COc1ccc(NC(=O)C(C)Oc2ccccc2)c([N+](=O)[O-])c1 (stereo unspecified)	7.2	nt	22.9
COc1ccc(NC(=O)CSc2cc(C)c3cccc(C)c3n2)cc1	1.2	-6.1	105.2*
COc1c(O)cc2occ(-c3ccccc3O)c(=O)c2c1O	1.6	2.0	7.9
CC1OC(OC2C(O)C(C)OC(OCC3OC(OC4C(C)OC(Oc5cc(O)c6c(=O)c(O)c(-c7ccc(O)c(O)c7)oc6c5)C(O)C4O)C(O)C(O)C3OC(=O)/C=C/c3ccc(O)cc3)C2O)C(O)C(O)C1O (stereo unspecified)	1.0	1.8	8.2
C[C@H](CO)N1C[C@H](C)[C@H](CN(C)Cc2ccncc2)Oc2ccc(NC(=O)CCCCCC(=O)Nc3ccccc3N)cc2CC1=O	nt	-0.4	49.3
C[C@@H]1CN([C@H](C)CO)C(=O)Cc2cc(NC(=O)CCCCCC(=O)Nc3ccccc3N)ccc2O[C@H]1CN(C)CC1CC1	nt	-0.5	50.9
c1ccc(OCc2nc3ccccc3n2Cc2ccccn2)cc1	-0.2	nt	27.5
C[C@H](CO)N1C[C@H](C)[C@H](CN(C)C(=O)Nc2ccccc2)Oc2c(NC(=O)Nc3cccc4ccccc34)cccc2C1=O	nt	-2.6	72.8
C[C@H]1CN([C@@H](C)CO)C(=O)Cc2cc(NS(=O)(=O)c3cccs3)ccc2O[C@@H]1CN(C)Cc1ccc(C(=O)Nc2ccccc2N)cc1	nt	0.2	45.0
COc1cc(C2C3=C(CC(C)(C)CC3=O)Nc3ncnn32)ccc1OCC(=O)N1CCOCC1 (stereo unspecified)	-5.5	2.8	6.9
C[C@H]1CN([C@@H](C)CO)C(=O)c2cccc(NC(=O)Nc3ccc(C(F)(F)F)cc3)c2O[C@H]1CN(C)Cc1ccc(-c2ccccc2)cc1	nt	-4.0	52.2
C[C@H]1CN([C@@H](C)CO)C(=O)c2cc(NC(=O)Nc3ccc(F)cc3)ccc2O[C@H]1CN(C)Cc1ccc(Oc2ccccc2)cc1	1.4	-1.5	21.9
COc1ccc(COCC(O)CS(=O)(=O)Cc2ccc(C)cc2)cc1 (stereo unspecified)	nt	1.1	-17.3
CN1CCN(CCCN2c3ccccc3Sc3ccc(C(F)(F)F)cc32)CC1	1.5	nt	111.9*!

From PubChem BioAssay
